Data as given in PubChem BioAssay (EPA / NIEHS).
The source made the active and inactive calls. The calls were made as follows: active = hit-call score of the fitted dose curve at least 0.9, where 1 is the maximum; inactive = score below 0.9.

Read-out: Interleukin-1 alpha (IL1a), IL1A (gene 3552)
Assay: BSK_KF3CT_IL1a: BioMAP Diversity Plus: KF3CT Assay for Interleukin-1 alpha (IL1a) Biomarker Activity (AID 2283070)
Conditions: primary human keratinocytes with fibroblasts; actives raise or lower the signal
Method in brief: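 IL-1a was detected by ELISA 24 h after chemical treatment of a co-culture of human skin keratinocytes and foreskin fibroblasts. Gain or loss of signal was fitted against the DMSO baseline.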

Row | SMILES | outcome | AC50
1 | C=CC(=C)CCC=C(C)C | inactive | 
2 | CC(C)=CCCC(C)=CC=O | inactive | 
3 | CC(C)=CCC/C(C)=C/CO | inactive | 
4 | C=CCCCCCCCCC(=O)O | inactive | 
5 | CC(=O)OCCC(C)C | inactive | 
6 | CC(C)=CCC/C(C)=C\CO | inactive | 
7 | O=C(NS(=O)(=O)/C=C/c1ccccc1)c1ccc(F)cc1Cl | inactive | 
8 | Clc1nc(Cl)c(Cl)c(Cl)c1Cl | inactive | 
9 | Fc1ccccc1[C@@H](F)COC1CCC(Nc2ncnc3[nH]ncc23)CC1 (some centres undefined) | inactive | 
10 | CC[C@H](C)C(=O)O[C@H]1C[C@@H](C)C=C2C=C[C@H](C)[C@H](CC[C@@H]3C[C@@H](O)CC(=O)O3)[C@H]21 |  | 33.5 µM (active)
11 | CCCCC(CC)COC(=O)CCCCCCCCC(=O)OCC(CC)CCCC (centres undefined) | inactive | 
12 | CCCCC(CC)COC(=O)c1ccc(C(=O)OCC(CC)CCCC)cc1 (centres undefined) | inactive | 
13 | O=C(O)c1cccc(Oc2ccccc2)c1 | inactive | 
14 | O=C(CCCCCCCCc1cccnc1)N1CCC(C=C(c2ccccc2)c2ccccc2)CC1 |  | 16.9 µM (active)
15 | CCC(C)(C)C(=O)O[C@H]1C[C@@H](C)C=C2C=C[C@H](C)[C@H](CC[C@@H]3C[C@@H](O)CC(=O)O3)[C@H]21 |  | 34.9 µM (active)
16 | COCCOc1cc2cc(C(=O)NC3CCN(C(C)C)CC3)n(CC(=O)Nc3ccc(Cl)cn3)c2cn1 | inactive | 
17 | CC(=O)OC[C@H]1O[C@@](COC(C)=O)(O[C@H]2O[C@H](COC(C)=O)[C@@H](OC(C)=O)[C@H](OC(C)=O)[C@H]2OC(C)=O)[C@@H](OC(C)=O)[C@@H]1OC(C)=O | inactive | 
18 | NC(=O)NO | inactive | 
19 | CCCCCCc1ccc(O)cc1O |  | 30.3 µM (active)
20 | CCc1cc(SCc2sc(-c3ccc(C(F)(F)F)cc3)nc2CN2CCN(c3ccc(OC)cc3)CC2)ccc1OCC(=O)O |  | 7.25 µM (active)
21 | Nc1nc2ncc(CNc3ccc(C(=O)N[C@@H](CCC(=O)O)C(=O)O)cc3)nc2c(=O)[nH]1 | inactive | 
22 | CCOc1cccc(-n2cc(C(=O)N3CCN(c4cc(C(=O)O)c5ccccc5c4)CC3)nc2-c2ccc(C)cc2)c1 |  | 30.1 µM (active)
23 | C[C@](N)(Cc1ccc(O)c(O)c1)C(=O)O | inactive | 
24 | CN(C)c1ccc(Cc2ccc(N(C)C)cc2)cc1 | inactive | 
25 | O=C(OC[C@H]1O[C@@H](OC(=O)c2cc(O)c(O)c(OC(=O)c3cc(O)c(O)c(O)c3)c2)[C@H](OC(=O)c2cc(O)c(O)c(OC(=O)c3cc(O)c(O)c(O)c3)c2)[C@@H](OC(=O)c2cc(O)c(O)c(OC(=O)c3cc(O)c(O)c(O)c3)c2)[C@@H]1OC(=O)c1cc(O)c(O)c(OC(=O)c2cc(O)c(O)c(O)c2)c1)c1cc(O)c(O)c(OC(=O)c2cc(O)c(O)c(O)c2)c1 |  | 6.1 µM (active)
26 | CC[C@H]1CC[C@H](NCc2cc3c(cc2OC)[C@H]2C[C@H]2C(=O)N3C)[C@H](c2ccccc2)N1 | inactive | 
27 | Cc1ccc(C)c(O)c1 | inactive | 
28 | CC(C)=CCCC(C)CCO (centres undefined) | inactive | 
29 | CC1(C)C(=O)N(Br)C(=O)N1Br | inactive | 

Read-out: TIMP metallopeptidase inhibitor 2 (TIMP2), TIMP2 (gene 7077)
Assay: BSK_KF3CT_TIMP2: BioMAP Diversity Plus: KF3CT Assay for TIMP metallopeptidase inhibitor 2 (TIMP2) Biomarker Activity (AID 2283071)
Conditions: primary human keratinocytes with fibroblasts; actives raise or lower the signal
Method in brief: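 Chemicals were dosed onto human skin primary co-cultures of keratinocytes and foreskin fibroblasts, and TIMP-2 was measured by ELISA after 24 hours. Activity in either direction was fitted relative to DMSO.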

Row | SMILES | AC50 | outcome
30 | O=C(NS(=O)(=O)/C=C/c1ccccc1)c1ccc(F)cc1Cl | 20 µM (active) | 
31 | Fc1ccccc1[C@@H](F)COC1CCC(Nc2ncnc3[nH]ncc23)CC1 (some centres undefined) |  | inactive
32 | CC[C@H](C)C(=O)O[C@H]1C[C@@H](C)C=C2C=C[C@H](C)[C@H](CC[C@@H]3C[C@@H](O)CC(=O)O3)[C@H]21 | 33.8 µM (active) | 
33 | CCCCC(CC)COC(=O)CCCCCCCCC(=O)OCC(CC)CCCC (centres undefined) |  | inactive
34 | CC(=O)OC[C@H]1O[C@@](COC(C)=O)(O[C@H]2O[C@H](COC(C)=O)[C@@H](OC(C)=O)[C@H](OC(C)=O)[C@H]2OC(C)=O)[C@@H](OC(C)=O)[C@@H]1OC(C)=O |  | inactive
35 | NC(=O)NO |  | inactive
36 | CCCCCCc1ccc(O)cc1O | 32.7 µM (active) | 
37 | CCc1cc(SCc2sc(-c3ccc(C(F)(F)F)cc3)nc2CN2CCN(c3ccc(OC)cc3)CC2)ccc1OCC(=O)O | 7.31 µM (active) | 
38 | CCOc1cccc(-n2cc(C(=O)N3CCN(c4cc(C(=O)O)c5ccccc5c4)CC3)nc2-c2ccc(C)cc2)c1 | 14.7 µM (active) | 
39 | CN(C)c1ccc(Cc2ccc(N(C)C)cc2)cc1 |  | inactive
40 | Cc1ccc(C)c(O)c1 |  | inactive
41 | CC(C)=CCCC(C)CCO (centres undefined) |  | inactive

Read-out: Transforming growth factor beta 1 (TGFb1), TGFB1 (gene 7040)
Assay: BSK_KF3CT_TGFb1: BioMAP Diversity Plus: KF3CT Assay for Transforming growth factor beta 1 (TGFb1) Biomarker Activity (AID 2283072)
Conditions: primary human keratinocytes with fibroblasts; actives raise or lower the signal
Method in brief: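 KF3CT co-culture (keratinocytes + fibroblasts), 24 h exposure → TGF-b1 ELISA → bidirectional fit, DMSO = baseline. Parallel SRB total-protein staining (0.1% SRB, 10% TCA fixation, 560 nm) for cytotoxicity.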

Row | SMILES | outcome | AC50
42 | C=CC(=C)CCC=C(C)C | inactive | 
43 | CC(C)=CCCC(C)=CC=O | inactive | 
44 | CC(C)=CCC/C(C)=C/CO | inactive | 
45 | C=CCCCCCCCCC(=O)O | inactive | 
46 | CC(=O)OCCC(C)C | inactive | 
47 | O=C(NS(=O)(=O)/C=C/c1ccccc1)c1ccc(F)cc1Cl | inactive | 
48 | Clc1nc(Cl)c(Cl)c(Cl)c1Cl | inactive | 
49 | Fc1ccccc1[C@@H](F)COC1CCC(Nc2ncnc3[nH]ncc23)CC1 (some centres undefined) | inactive | 
50 | CC[C@H](C)C(=O)O[C@H]1C[C@@H](C)C=C2C=C[C@H](C)[C@H](CC[C@@H]3C[C@@H](O)CC(=O)O3)[C@H]21 |  | 33.3 µM (active)
51 | CCCCC(CC)COC(=O)CCCCCCCCC(=O)OCC(CC)CCCC (centres undefined) | inactive | 
52 | CCCCC(CC)COC(=O)c1ccc(C(=O)OCC(CC)CCCC)cc1 (centres undefined) | inactive | 
53 | O=C(O)c1cccc(Oc2ccccc2)c1 | inactive | 
54 | O=C(CCCCCCCCc1cccnc1)N1CCC(C=C(c2ccccc2)c2ccccc2)CC1 |  | 10.1 µM (active)
55 | CCC(C)(C)C(=O)O[C@H]1C[C@@H](C)C=C2C=C[C@H](C)[C@H](CC[C@@H]3C[C@@H](O)CC(=O)O3)[C@H]21 |  | 31.4 µM (active)
56 | COCCOc1cc2cc(C(=O)NC3CCN(C(C)C)CC3)n(CC(=O)Nc3ccc(Cl)cn3)c2cn1 | inactive | 
57 | CC(=O)OC[C@H]1O[C@@](COC(C)=O)(O[C@H]2O[C@H](COC(C)=O)[C@@H](OC(C)=O)[C@H](OC(C)=O)[C@H]2OC(C)=O)[C@@H](OC(C)=O)[C@@H]1OC(C)=O | inactive | 
58 | NC(=O)NO | inactive | 
59 | CCCCCCc1ccc(O)cc1O |  | 29.7 µM (active)
60 | CCc1cc(SCc2sc(-c3ccc(C(F)(F)F)cc3)nc2CN2CCN(c3ccc(OC)cc3)CC2)ccc1OCC(=O)O |  | 4.39 µM (active)
61 | Nc1nc2ncc(CNc3ccc(C(=O)N[C@@H](CCC(=O)O)C(=O)O)cc3)nc2c(=O)[nH]1 | inactive | 
62 | CCOc1cccc(-n2cc(C(=O)N3CCN(c4cc(C(=O)O)c5ccccc5c4)CC3)nc2-c2ccc(C)cc2)c1 |  | 14.4 µM (active)
63 | C[C@](N)(Cc1ccc(O)c(O)c1)C(=O)O | inactive | 
64 | CN(C)c1ccc(Cc2ccc(N(C)C)cc2)cc1 | inactive | 
65 | O=C(OC[C@H]1O[C@@H](OC(=O)c2cc(O)c(O)c(OC(=O)c3cc(O)c(O)c(O)c3)c2)[C@H](OC(=O)c2cc(O)c(O)c(OC(=O)c3cc(O)c(O)c(O)c3)c2)[C@@H](OC(=O)c2cc(O)c(O)c(OC(=O)c3cc(O)c(O)c(O)c3)c2)[C@@H]1OC(=O)c1cc(O)c(O)c(OC(=O)c2cc(O)c(O)c(O)c2)c1)c1cc(O)c(O)c(OC(=O)c2cc(O)c(O)c(O)c2)c1 |  | 3.09 µM (active)
66 | CC[C@H]1CC[C@H](NCc2cc3c(cc2OC)[C@H]2C[C@H]2C(=O)N3C)[C@H](c2ccccc2)N1 | inactive | 
67 | Cc1ccc(C)c(O)c1 | inactive | 
68 | CC(C)=CCCC(C)CCO (centres undefined) | inactive | 
69 | CC1(C)C(=O)N(Br)C(=O)N1Br | inactive | 
